# According to PubChem BioAssay (EPA / NIEHS):
# Records with an inconclusive call do not appear. Calls of active or inactive are those of the source. The calls were made as follows, unless noted: active = hit-call score of the fitted dose curve at least 0.9, where 1 is the maximum; inactive = score below 0.9.
# How the values were obtained:
# [1] = read-out: Monocyte Chemoattractant Protein-1 (MCP1), CCL2 (gene 6347); assay: BSK_LPS_MCP1: BioMAP Diversity Plus: LPS Assay for Monocyte Chemoattractant Protein-1 (MCP1) Biomarker Activity (AID 2283081); settings: primary human HUVEC with PBMC; actives raise or lower the signal;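 as to AC50: secreted MCP-1 protein quantified by ELISA in culture supernatant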
# Summary of the method: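 Human umbilical vein endothelial cells co-cultured with PBMC, LPS-stimulated; secreted MCP-1 measured by ELISA 24 h after compound addition. Bidirectional curve fitting against DMSO baseline; SRB total-protein staining in parallel cultures for cytotoxicity.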
# [2] = BSK_LPS_PGE2: BioMAP Diversity Plus: LPS Assay for Prostaglandin E2 (PGE2) Biomarker Activity (AID 2283082); settings: primary human HUVEC with PBMC; actives raise or lower the signal;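 as to AC50: secreted prostaglandin E2 measured by ELISA in LPS-stimulated co-culture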
# Summary of the method: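 Primary human endothelial cells and blood mononuclear cells, co-cultured with LPS, receive test chemical; PGE2 ELISA follows at 24 h, with SRB-stained parallel cultures flagging cytotoxicity.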
# [3] = read-out: Tissue Factor, F3 (gene 2152); assay: BSK_LPS_TissueFactor: BioMAP Diversity Plus: LPS Assay for Tissue Factor Biomarker Activity (AID 2283084); settings: primary human HUVEC with PBMC; actives raise or lower the signal
# Summary of the method: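 Human umbilical vein endothelial cells co-cultured with PBMC were dosed with compound. Cell-surface CD142 was measured by ELISA 24 h later. Activity was fitted bidirectionally against DMSO, with SRB total-protein staining in parallel cultures for cytotoxicity.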
# [4] = read-out: Vascular cell adhesion molecule 1 (VCAM1), VCAM1 (gene 7412); assay: BSK_LPS_VCAM1: BioMAP Diversity Plus: LPS Assay for Vascular cell adhesion molecule 1 (VCAM1) Biomarker Activity (AID 2283086); settings: primary human HUVEC with PBMC; actives raise or lower the signal
# Summary of the method: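 Measured by ELISA: VCAM-1 in LPS-activated HUVEC/PBMC co-cultures 24 h after treatment. Values reflect bidirectional fitting with DMSO as baseline.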
# CD38, CD38 (gene 952) = assay: BSK_SAg_CD38: BioMAP Diversity Plus: SAg Assay for CD38 Biomarker Activity (AID 2283087); settings: primary human HUVEC with PBMC; actives raise or lower the signal
# Summary of the method: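 Measures CD38 on a human endothelial/PBMC co-culture driven by SEB and TSST-1, 24 h after compound exposure, using ELISA with fluorescence detection; DMSO defines baseline for bidirectional curve fitting.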
# CD40, CD40 (gene 958) = assay: BSK_SAg_CD40: BioMAP Diversity Plus: SAg Assay for CD40 Biomarker Activity (AID 2283088); settings: primary human HUVEC with PBMC; actives raise or lower the signal
# Summary of the method: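 HUVEC plus PBMC co-culture, superantigen-activated, with CD40 read by ELISA 24 h after dosing. Curves fitted in both directions against DMSO. Overt cytotoxicity checked by parallel SRB total-protein staining.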
# CD69, CD69 (gene 969) = assay: BSK_SAg_CD69: BioMAP Diversity Plus: SAg Assay for CD69 Biomarker Activity (AID 2283089); settings: primary human HUVEC with PBMC; actives raise or lower the signal;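 as to AC50: cell surface CD69 protein quantified by ELISA with fluorescence detection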
# Summary of the method: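 Values derive from bidirectional fitting relative to DMSO vehicle. Cells: umbilical vein endothelium plus peripheral blood mononuclear cells, treated 24 h before fluorescent ELISA for CD69.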
# [5] = read-out: Monocyte Chemoattractant Protein-1 (MCP1), CCL2 (gene 6347); assay: BSK_SAg_MCP1: BioMAP Diversity Plus: SAg Assay for Monocyte Chemoattractant Protein-1 (MCP1) Biomarker Activity (AID 2283090); settings: primary human HUVEC with PBMC; actives raise or lower the signal
# Summary of the method: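 Values derive from bidirectional fitting of ELISA-measured MCP1 against DMSO controls. Readings were taken 24 h after dosing human vascular endothelial cells co-cultured with peripheral blood mononuclear cells under superantigen stimulation.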
# [6] = read-out: Monokine induced gamma interferon (MIG), CXCL9 (gene 4283); assay: BSK_SAg_MIG: BioMAP Diversity Plus: SAg Assay for Monokine induced gamma interferon (MIG) Biomarker Activity (AID 2283092); settings: primary human HUVEC with PBMC; actives raise or lower the signal
# Summary of the method: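 Values reflect bidirectional fitting of ELISA-measured MIG against DMSO vehicle, taken 24 h after dosing of a co-culture of human umbilical vein endothelial cells and peripheral blood mononuclear cells.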
# [7] = BSK_SAg_PBMCCytotoxicity: PBMC Cytotoxicity Assessment in the BioMAP Diversity Plus: SAg Assay (AID 2283093); settings: primary human HUVEC with PBMC;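 also: fitted both ways against DMSO so a hit may be loss or gain of signal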;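 as to AC50: PBMC superantigen activated with SEB plus TSST-1 one hour after compound addition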
# Summary of the method: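 PBMC viability by Alamar Blue reduction, fluorescence read at 546/580 nm after 6 h dye exposure. Cells were dosed 1 h before SEB plus TSST-1 activation (20 ng/mL final each), then held 90 h; endothelial/PBMC human co-culture.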
# [8] = read-out: Interleukin-8 (IL8), CXCL8 (gene 3576); assay: BSK_SAg_IL8: BioMAP Diversity Plus: SAg Assay for Interleukin-8 (IL8) Biomarker Activity (AID 2283094); settings: primary human HUVEC with PBMC; actives raise or lower the signal
# Summary of the method: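 Primary human endothelial cells with PBMC, exposed 24 h; IL-8 determined by ELISA, analysed bidirectionally relative to DMSO.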
# [9] = BSK_SAg_Proliferation: Cell Proliferation Assessment in the BioMAP Diversity Plus: SAg Assay (AID 2283095); settings: primary human HUVEC with PBMC;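 also: relative cell number as total protein by SRB absorbance in sub-confluent culture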
# Summary of the method: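 A human primary co-culture of umbilical vein endothelium and blood mononuclear cells receives compound; relative cell number is quantified at 96 h by SRB staining and 560 nm absorbance, with DMSO-referenced bidirectional curve fitting.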
# [10] = BSK_SAg_SRB: Viability Assessment in the BioMAP Diversity Plus: SAg Assay (AID 2283096); settings: primary human HUVEC with PBMC;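 also: cells read one day after compound addition; hits may be either gain or loss of signal compared with DMSO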
# Summary of the method: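 Compounds were added to a human vascular co-culture of umbilical vein endothelium and PBMC. After 24 h, parallel cultures were fixed with 10% TCA, stained with 0.1% sulforhodamine B and read at 560 nm. Gain or loss of signal was fitted relative to DMSO.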
# [11] = biological target: human CYP19A1, CYP19A1 (gene 1588) (UniProt P11511); assay: NVS_ADME_hCYP19A1: NovaScreen (NVS) CYP450-related Enzyme Activity (ADME) Assay for human CYP19A1 (AID 2283098; active = hit-call score of the fitted dose curve at least 0.9, where 1 is the maximum;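 as to AC50: potency for inhibitors seen as loss of fluorescent enzyme signal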)
# Chain of human CYP19A1, CYP19A1 (gene 1588) (P11511 whole entry, looked up): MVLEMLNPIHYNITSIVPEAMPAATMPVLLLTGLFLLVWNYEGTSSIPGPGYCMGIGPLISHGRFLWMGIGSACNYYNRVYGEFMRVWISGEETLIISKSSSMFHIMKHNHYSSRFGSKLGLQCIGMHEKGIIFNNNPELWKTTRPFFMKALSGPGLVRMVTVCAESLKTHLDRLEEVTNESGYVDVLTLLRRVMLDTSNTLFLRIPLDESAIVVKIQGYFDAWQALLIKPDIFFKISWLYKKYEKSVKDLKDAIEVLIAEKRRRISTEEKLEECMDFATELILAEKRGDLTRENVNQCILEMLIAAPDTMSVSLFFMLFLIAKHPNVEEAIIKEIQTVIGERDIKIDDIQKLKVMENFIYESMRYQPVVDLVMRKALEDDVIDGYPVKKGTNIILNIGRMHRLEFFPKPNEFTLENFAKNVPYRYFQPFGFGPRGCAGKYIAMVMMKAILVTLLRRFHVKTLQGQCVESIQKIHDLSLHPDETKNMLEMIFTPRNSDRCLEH
# Summary of the method: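 Fluorescence intensity read-out; activity taken as signal loss relative to acetonitrile vehicle. Extracted enzyme, specific substrate, no cells, 0.5 h exposure. Duplicate single-point screen at 10 uM, then concentration–response follow-up for actives.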
# [12] = biological target: human CYP1A1, CYP1A1 (gene 1543) (UniProt P04798); assay: NVS_ADME_hCYP1A1: NovaScreen (NVS) CYP450-related Enzyme Activity (ADME) Assay for human CYP1A1 (AID 2283100; active = hit-call score of the fitted dose curve at least 0.9, where 1 is the maximum)
# Chain of human CYP1A1, CYP1A1 (gene 1543) (P04798 whole entry, looked up): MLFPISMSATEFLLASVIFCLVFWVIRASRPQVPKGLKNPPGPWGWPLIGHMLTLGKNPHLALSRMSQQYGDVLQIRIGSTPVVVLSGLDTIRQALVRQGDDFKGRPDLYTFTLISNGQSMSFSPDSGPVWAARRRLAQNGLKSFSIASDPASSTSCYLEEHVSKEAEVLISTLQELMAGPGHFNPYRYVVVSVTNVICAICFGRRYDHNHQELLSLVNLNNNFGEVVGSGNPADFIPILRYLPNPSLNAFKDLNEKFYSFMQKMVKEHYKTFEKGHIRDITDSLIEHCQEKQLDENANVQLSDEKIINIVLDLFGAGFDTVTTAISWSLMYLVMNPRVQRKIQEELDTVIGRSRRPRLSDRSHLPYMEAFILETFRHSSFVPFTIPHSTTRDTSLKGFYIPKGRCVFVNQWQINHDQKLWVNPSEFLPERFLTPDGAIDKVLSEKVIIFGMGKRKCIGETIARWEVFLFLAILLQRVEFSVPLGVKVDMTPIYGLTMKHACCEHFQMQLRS
# Summary of the method: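 Recombinant CYP1A1 with a fluorogenic substrate, cell-free, read 1 h after dosing; acetonitrile as negative control. Single-concentration screen at 10 uM in duplicate, then concentration-response up to 20 uM for chemicals meeting ~30% inhibition threshold.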
smiles,measurement,setting,value
CCC(=O)OCC=Cc1ccccc1,outcome,[1],inactive
same,outcome,[2],inactive
same,outcome,[3],inactive
same,outcome,[4],inactive
same,outcome,"CD38, CD38 (gene 952)",inactive
same,outcome,"CD40, CD40 (gene 958)",inactive
same,outcome,"CD69, CD69 (gene 969)",inactive
same,outcome,[5],inactive
same,outcome,[6],inactive
same,outcome,[7],inactive
same,outcome,[8],inactive
same,outcome,[9],inactive
same,outcome,[10],inactive
CCCCC/C=C\C=C\C(=O)OCC,AC50,[11],15.6 µM (active)
CCOC(=O)C=Cc1ccccc1,outcome,[1],inactive
same,outcome,[2],inactive
same,outcome,[3],inactive
same,outcome,[4],inactive
same,outcome,"CD38, CD38 (gene 952)",inactive
same,outcome,"CD40, CD40 (gene 958)",inactive
same,outcome,"CD69, CD69 (gene 969)",inactive
same,outcome,[5],inactive
same,outcome,[6],inactive
same,outcome,[7],inactive
same,outcome,[8],inactive
same,outcome,[9],inactive
same,outcome,[10],inactive
COc1ccccc1NC(=O)CC(C)=O,outcome,[1],inactive
same,outcome,[2],inactive
same,outcome,[3],inactive
same,outcome,[4],inactive
same,outcome,"CD38, CD38 (gene 952)",inactive
same,outcome,"CD40, CD40 (gene 958)",inactive
same,outcome,"CD69, CD69 (gene 969)",inactive
same,outcome,[5],inactive
same,outcome,[6],inactive
same,outcome,[7],inactive
same,outcome,[8],inactive
same,outcome,[9],inactive
same,outcome,[10],inactive
CC(=O)C1=C(C)[C@@H]2C[C@@]3(C1)[C@H](C)CC[C@H]3C2(C)C,outcome,[11],inactive
O=C(c1ccc(OCCN2CCCCC2)cc1)c1c(-c2ccc(O)cc2)sc2cc(O)ccc12,AC50,[1],30.8 µM (active)
same,AC50,[2],20 µM (active)
same,AC50,[3],35.9 µM (active)
same,AC50,[4],28.4 µM (active)
same,AC50,"CD38, CD38 (gene 952)",30.1 µM (active)
same,AC50,"CD40, CD40 (gene 958)",19.4 µM (active)
same,AC50,"CD69, CD69 (gene 969)",23 µM (active)
same,AC50,[5],30.7 µM (active)
same,AC50,[6],34.7 µM (active)
same,AC50,[7],26.2 µM (active)
same,AC50,[8],28.9 µM (active)
same,AC50,[9],14.6 µM (active)
same,AC50,[10],24.1 µM (active)
same,AC50,[11],4.25 µM (active) [middle of 4 runs]
same,AC50,[12],6.33 µM (active)
O=C1OC2(c3ccc(O)cc3Oc3cc(O)ccc32)c2ccccc21,outcome,[1],inactive
same,outcome,[2],inactive
same,outcome,[3],inactive
same,outcome,[4],inactive
same,outcome,"CD38, CD38 (gene 952)",inactive
same,outcome,"CD40, CD40 (gene 958)",inactive
same,outcome,"CD69, CD69 (gene 969)",inactive
same,outcome,[5],inactive
same,outcome,[6],inactive
same,outcome,[7],inactive
same,outcome,[8],inactive
same,AC50,[9],1.02 µM (active)
same,outcome,[10],inactive
CCCCCCCCCCCCS,AC50,[1],33.3 µM (active)
same,AC50,[2],3.97 µM (active)
same,outcome,[3],inactive
same,AC50,[4],20 µM (active)
same,AC50,"CD38, CD38 (gene 952)",28.6 µM (active)
same,AC50,"CD40, CD40 (gene 958)",20 µM (active)
same,AC50,"CD69, CD69 (gene 969)",20 µM (active)
same,outcome,[5],inactive
same,outcome,[6],inactive
same,outcome,[7],inactive
same,outcome,[8],inactive
same,AC50,[9],20 µM (active)
same,AC50,[10],36.1 µM (active)
CCOC(=O)CCCCCCCCC(=O)OCC,outcome,[1],inactive
same,outcome,[2],inactive
same,outcome,[3],inactive
same,outcome,[4],inactive
same,outcome,"CD38, CD38 (gene 952)",inactive
same,outcome,"CD40, CD40 (gene 958)",inactive
same,outcome,"CD69, CD69 (gene 969)",inactive
same,outcome,[5],inactive
same,outcome,[6],inactive
same,outcome,[7],inactive
same,outcome,[8],inactive
same,outcome,[9],inactive
same,outcome,[10],inactive
CC(=O)OCC=C(C)CCC=C(C)CCC=C(C)C,outcome,[1],inactive
same,outcome,[2],inactive
same,outcome,[3],inactive
same,outcome,[4],inactive
same,outcome,"CD38, CD38 (gene 952)",inactive
same,outcome,"CD40, CD40 (gene 958)",inactive
same,outcome,"CD69, CD69 (gene 969)",inactive
same,outcome,[5],inactive
same,outcome,[6],inactive
same,outcome,[7],inactive
same,outcome,[8],inactive
same,outcome,[9],inactive
same,outcome,[10],inactive
C=C(F)C(=O)OC(C(F)(F)F)C(F)(F)F,outcome,[1],inactive
same,outcome,[2],inactive
same,outcome,[3],inactive
same,outcome,[4],inactive
same,outcome,"CD38, CD38 (gene 952)",inactive
same,outcome,"CD40, CD40 (gene 958)",inactive
same,outcome,"CD69, CD69 (gene 969)",inactive
same,outcome,[5],inactive
same,outcome,[6],inactive
same,outcome,[7],inactive
same,outcome,[8],inactive
same,outcome,[9],inactive
same,outcome,[10],inactive
CC(=O)OC(C)(C)C,outcome,[11],inactive
CCCCCCCCOC(=O)c1ccc(O)cc1,AC50,[11],7.86 µM (active)
C=C1CC/C=C(\C)CC[C@@H]2[C@@H]1CC2(C)C,outcome,[1],inactive
same,AC50,[2],3.97 µM (active)
same,AC50,[3],5.05 µM (active)
same,AC50,[4],29.4 µM (active)
same,AC50,"CD38, CD38 (gene 952)",30.7 µM (active)
same,AC50,"CD40, CD40 (gene 958)",31.7 µM (active)
same,AC50,"CD69, CD69 (gene 969)",32.8 µM (active)
same,AC50,[5],34.4 µM (active)
same,outcome,[6],inactive
same,AC50,[7],20 µM (active)
same,AC50,[8],32.3 µM (active)
same,AC50,[9],22.8 µM (active)
same,AC50,[10],33.1 µM (active)
